Data reported in PubChem BioAssay (NCI).
The panel holds about 83,000 compounds, 20% with a hit somewhere; the sample as a whole holds those more often.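 Step 1: grow cells in 96-well plates. Step 2: add test compound at a single concentration. Step 3: incubate 48 h. Step 4: record percent growth.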 Active and inactive are the calls of the source. The calls were made as follows: active = growth percent below 10; inactive = the rest.

Key:
Test in all cases: NCI-60 one-dose screen, 48 h (100 = growth as untreated, 0 = no growth, -100 = all killed)
Conditions in all cases: 10 µM unless noted
SK-MEL-2 melanoma = test system: SK-MEL-2 melanoma
EKVX NSCLC = test system: EKVX NSCLC
SN12C renal = test system: SN12C renal
UO-31 renal = test system: UO-31 renal
TK-10 renal = test system: TK-10 renal
ACHN renal = test system: ACHN renal
CAKI-1 renal = test system: CAKI-1 renal
A498 renal = test system: A498 renal
CCRF-CEM leukemia = test system: CCRF-CEM leukemia
MOLT-4 leukemia = test system: MOLT-4 leukemia

Measured: growth

CC12CCC3c4ccccc4CCC3(CO1)C2 (stereo unspecified)
inactive: SK-MEL-2 melanoma 109% | EKVX NSCLC 107% | SN12C renal 98.3% | UO-31 renal 117% | TK-10 renal 110% | ACHN renal 98.4% | CAKI-1 renal 101% | A498 renal 78.9% | CCRF-CEM leukemia 86.9% | MOLT-4 leukemia 89.3%

C=CCn1c(SCC(=O)Nc2ccc(C(=O)/C=C/c3cc4cc(OC)ccc4nc3Cl)cc2)nnc1-c1ccc(Br)cc1
inactive: SK-MEL-2 melanoma 79.2% | EKVX NSCLC 87.4% | SN12C renal 81.5% | TK-10 renal 93.5% | ACHN renal 92.1% | CAKI-1 renal 76.1% | A498 renal 89.5% | CCRF-CEM leukemia 58.5% | MOLT-4 leukemia 68.5%

CCOC(=O)c1c(C)c2c(n1C)CSc1cc(C(=O)c3ccccc3)c(=O)[nH]c1-2
inactive: SK-MEL-2 melanoma 122% [100 µM] | EKVX NSCLC 71.8% [100 µM] | SN12C renal 103% [100 µM] | TK-10 renal 103% [100 µM] | ACHN renal 84.9% [100 µM] | CAKI-1 renal 66% [100 µM] | A498 renal 87.7% [100 µM] | CCRF-CEM leukemia 106% [100 µM] | MOLT-4 leukemia 87.3% [100 µM]

COc1ccc(-c2cn(-c3cc(OC)c(OC)c(OC)c3)c(=O)n2C(C)=O)cc1
inactive: SK-MEL-2 melanoma 86.3% | EKVX NSCLC 91% | SN12C renal 91.3% | TK-10 renal 98.9% | ACHN renal 87.1% | CAKI-1 renal 12.1% | A498 renal 68.3% | CCRF-CEM leukemia 91.7% | MOLT-4 leukemia 75.1%

N#CCSc1nnc2n(Cc3ccccc3)c(=O)c3c4c(sc3n12)CCCC4
inactive: SK-MEL-2 melanoma 96% | EKVX NSCLC 94.1% | SN12C renal 96.8% | UO-31 renal 76.2% | TK-10 renal 103% | ACHN renal 106% | CAKI-1 renal 86.2% | A498 renal 93.4% | CCRF-CEM leukemia 86.5% | MOLT-4 leukemia 90.7%

C[C@]12CC[C@@H]3c4ccc(O)c([N+](=O)[O-])c4CC[C@H]3[C@@H]1CCC2=O
inactive: SK-MEL-2 melanoma 107% | EKVX NSCLC 58.5% | SN12C renal 101% | TK-10 renal 89% | ACHN renal 94.1% | CAKI-1 renal 72.7% | A498 renal 141% | CCRF-CEM leukemia 110% | MOLT-4 leukemia 80.4%

COc1ccc2c(c1)c(-c1noc(C(=O)c3cn(C)c4ccc(Br)cc34)n1)cn2C
inactive: SK-MEL-2 melanoma 93.9% | EKVX NSCLC 114% | SN12C renal 100% | UO-31 renal 76.1% | TK-10 renal 103% | ACHN renal 103% | CAKI-1 renal 94.2% | A498 renal 121% | CCRF-CEM leukemia 99.8% | MOLT-4 leukemia 82.7%

Cc1nc2ncnc(Cl)c2[nH]1
inactive: SK-MEL-2 melanoma 104% | EKVX NSCLC 103% | SN12C renal 99.7% | TK-10 renal 94.4% | ACHN renal 109% | CAKI-1 renal 94.7% | A498 renal 97.3% | CCRF-CEM leukemia 87.7% | MOLT-4 leukemia 94.7%

COc1ccc(C2=Nc3c/c(=C\c4c(O)[nH]c5ccc(Cl)cc45)ccc3=N2)cc1
inactive: SK-MEL-2 melanoma 20.1% | EKVX NSCLC 56.6% | SN12C renal 73.4% | TK-10 renal 82.5% | ACHN renal 70.1% | CAKI-1 renal 51.3% | A498 renal 25.9% | MOLT-4 leukemia 19.9%
active: CCRF-CEM leukemia 8.54%

CCCCCCCCCCCCCCCC(N)c1ccccc1 (stereo unspecified)
active: ACHN renal -50.3% | CAKI-1 renal 9.49% | CCRF-CEM leukemia -1.76% | MOLT-4 leukemia -38.6%
inactive: SK-MEL-2 melanoma 70.8% | EKVX NSCLC 25.3% | SN12C renal 28% | UO-31 renal 26.2% | TK-10 renal 52.2% | A498 renal 60.8%

O=C(COc1ccc(-c2nc3ccccc3[nH]2)cc1)N=Nc1c(O)[nH]c2ccc(Cl)cc12
inactive: SK-MEL-2 melanoma 107% | EKVX NSCLC 95.7% | SN12C renal 83.9% | TK-10 renal 88.2% | ACHN renal 97.6% | CAKI-1 renal 93.9% | A498 renal 89.8% | CCRF-CEM leukemia 27.6% | MOLT-4 leukemia 22.9%

CN(C)CCNc1nc2c3cc(Cl)ccc3nn2c2ccccc12
inactive: SK-MEL-2 melanoma 95.2% | EKVX NSCLC 49.8% | SN12C renal 40.9% | UO-31 renal 28.2% | TK-10 renal 97.8% | ACHN renal 22.7% | CAKI-1 renal 40.4% | CCRF-CEM leukemia 47.1% | MOLT-4 leukemia 15.9%
active: A498 renal -6.05%

COc1ccc(/C(C)=C(/c2ccc(OCCCN(C)C)cc2)c2ccc(OC(=O)Cc3ccccc3)cc2)cc1
inactive: SK-MEL-2 melanoma 91% | EKVX NSCLC 65.8% | SN12C renal 82.4% | TK-10 renal 95.2% | ACHN renal 87.2% | CAKI-1 renal 92.9% | A498 renal 83.1% | CCRF-CEM leukemia 65% | MOLT-4 leukemia 47.5%

C#CCOc1ccc2ncnc(Nc3ccc(NC(=O)CCl)cc3)c2c1
active: SK-MEL-2 melanoma -7.65% | EKVX NSCLC -0.0323% | SN12C renal -13.2% | TK-10 renal 1.64% | ACHN renal -51.2% | CCRF-CEM leukemia -23.7% | MOLT-4 leukemia -8.27%
inactive: CAKI-1 renal 35.8% | A498 renal 55.9%
